Data from PubChem BioAssay AID1159580 (chemical genetic matrix, 2015).
“And” between values parts separate entries of the source, which are not always exact repeats. Identical values can stand only once. The campaign covered roughly 5,500 compounds. About 2,000 (36%) were called active. Roughly 18% stayed inconclusive and do not appear here. Cut-off read from the data, not from the text of the source: active = normalized growth mostly below about 0.91 (no sharp cut-off); inconclusive = no clear call, values can overlap the other calls; inactive = mostly above about 0.92. This is one part of the list.

Assay: chemical genetic growth profiling, strain panel (AID 1159580);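 note: tested at 20 µM; growth read once vehicle control cultures reached saturation at 30 °C; 1 = growth at the plate median or of vehicle wells; lower values mean less growth of the strain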
Settings: S. cerevisiae deletion strains, growth OD

Measured: normalized growth

CCCc1nn(C)c2c(=O)[nH]c(-c3cc(S(=O)(=O)N4CCN(C)CC4)ccc3OCC)nc12
inactive: locus YAL013W, strain DEP1, hits give low values 1.02 | locus YAL021C, strain ccr4, hits give low values 0.991 | locus YAL026C, strain drs2, hits give low values 0.988 | locus YAL030W, strain snc1, hits give low values 0.997 | locus YBL061C, strain skt5, hits give low values 0.989 | locus YBR009C, strain hhf1, hits give low values 1 | locus YBR021W, strain FUR4, hits give low values 1.05 | locus YBR023C, strain chs3, hits give low values 0.988 | locus YBR171W, strain sec66, hits give low values 0.99 | locus YBR229C, strain ROT2, hits give low values 1.02 | locus YBR231C, strain swc5, hits give low values 0.988 | locus YBR279W, strain paf1, hits give low values 0.985 | locus YCL011C, strain gbp2, hits give low values 0.987 | locus YCL016C, strain dcc1, hits give low values 0.994 | locus YCL029C, strain bik1, hits give low values 0.993 | locus YCL061C, strain MRC1, hits give low values 0.981 | locus YCL069W, strain vba3, hits give low values 0.992 | locus YCR088W, strain abp1, hits give low values 0.983 | locus YDL005C, strain med2, hits give low values 0.987 | locus YDL035C, strain GPR1, hits give low values 1.03 | locus YDL040C, strain nat1, hits give low values 0.991 | locus YDL074C, strain BRE1, hits give low values 1.07 | locus YDL101C, strain DUN1, hits give low values 1.02 | locus YDL134C, strain PPH21, hits give low values 1.03 | locus YDL185W, strain tfp1, hits give low values 1 | locus YDL192W, strain arf1, hits give low values 0.989 | locus YDR001C, strain nth1, hits give low values 0.989 | locus YDR069C, strain doa4, hits give low values 0.991 | locus YDR101C, strain arx1, hits give low values 0.991 | locus YDR137W, strain rgp1, hits give low values 0.986 | locus YDR150W, strain NUM1, hits give low values 1.02 | locus YDR159W, strain sac3, hits give low values 1 | locus YDR162C, strain NBP2, hits give low values 1.01 | locus YDR195W, strain ref2 0.978 | locus YDR297W, strain sur2, hits give low values 0.991 | locus YDR318W, strain mcm21, hits give low values 1 | locus YDR334W, strain swr1, hits give low values 0.989 | locus YDR335W, strain msn5, hits give low values 0.993 | locus YDR388W, hits give low values 0.962 | locus YDR392W, strain spt3, hits give low values 0.989 | locus YDR502C, strain sam2, hits give low values 0.99 | locus YEL003W, strain gim4, hits give low values 0.995 | locus YEL037C, strain rad23, hits give low values 0.992 | locus YEL061C, strain CIN8 (second series), hits give low values 0.988 | locus YEL061C, strain CIN8, hits give low values 1.02 | locus YER015W, strain faa2, hits give low values 0.994 | locus YER016W, strain bim1, hits give low values 0.988 | locus YER110C, hits give low values 0.974 | locus YER111C, strain swi4, hits give low values 0.989 | locus YER155C, strain BEM2 (second series), hits give low values 0.987 | locus YER155C, strain BEM2, hits give low values 1.01 | locus YER167W, strain BCK2, hits give low values 1.03 | locus YFR010W, strain ubp6, hits give low values 0.98 | locus YGL078C, strain dbp3, hits give low values 0.985 | locus YGL086W, strain mad1, hits give low values 0.992 | locus YGL167C, strain pmr1, hits give low values 1 | locus YGL173C, strain kem1, hits give low values 0.983 | locus YGL227W, strain vid30, hits give low values 0.988 | locus YGL240W, strain doc1, hits give low values 1 | locus YGL248W, strain PDE1, hits give low values 1.02 | locus YGL253W, strain hxk2, hits give low values 0.995 | locus YGR078C, strain PAC10, hits give low values 1.04 | locus YGR135W, strain pre9, hits give low values 0.995 | locus YGR229C, strain SMI1, hits give low values 1.03 | locus YGR252W, strain gcn5, hits give low values 0.953 | locus YHR013C, strain ard1, hits give low values 0.956 | locus YHR027C, strain rpn1, hits give low values 0.992 | locus YHR030C, strain SLT2, hits give low values 1.02 and 1.03 | locus YHR079C, strain IRE1 (second series), hits give low values 0.991 | locus YHR079C, strain IRE1, hits give low values 1.05 | locus YHR094C, strain hxt1, hits give low values 0.995 | locus YHR129C, strain ARP1, hits give low values 1.02 | locus YHR142W, strain chs7, hits give low values 0.99 | locus YHR200W, strain rpn10, hits give low values 1 | locus YIL066C, strain RNR3, hits give low values 1.03 | locus YIL073C, strain SPO22, hits give low values 1.06 | locus YIL125W, strain kgd1, hits give low values 0.994 | locus YIR030C, strain dcg1, hits give low values 0.997 | locus YJL092W, strain hpr5, hits give low values 0.99 | locus YJL095W, strain BCK1 (second series), hits give low values 0.986 | locus YJL095W, strain BCK1, hits give low values 1.04 and 1.01 | locus YJL115W, strain asf1, hits give low values 0.993 | locus YJL129C, strain trk1, hits give low values 0.995 | locus YJL134W, strain LCB3, hits give low values 1.01 | locus YJL154C, strain vps35, hits give low values 0.988 | locus YJL164C, strain tpk1, hits give low values 0.999 | locus YJL166W, strain qcr8, hits give low values 0.991 | locus YJL168C, strain set2, hits give low values 0.995 | locus YJL187C, strain SWE1 (second series), hits give low values 1.02 | locus YJL187C, strain SWE1, hits give low values 0.991 | locus YJR043C, strain POL32, hits give low values 1.04 | locus YJR066W, strain TOR1, hits give low values 0.981
